This is part of a sample that, as a whole, favours compounds with a hit. Of some 79,000 tested, about 15% had one in any assay. A number with no mark means an inactive call. The source made the active and inactive calls. Rule as the data show it: active = growth inhibition above about 70%; inactive = the rest.
Test: NCI Yeast Anticancer Drug Screen. Data for the cln2 rad14 strain (AID 165);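 also: 0% = growth equal to vehicle treated cultures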
Details: S. cerevisiae cln2 rad14 strain, hits give high values
Experimental: Growth inhibition of yeast strains with defined genetic alterations is measured as a screen for potential anti-cancer activity. Selected strains with alterations in DNA damage repair or cell cycle control were exposed to compounds and growth inhibition was measured relative to vehicle treated controls. The strain used in this assay is cln2 rad14

[1] = at 5.0 µM (retest, dose inferred, filed as 0.5)
[2] = at 50.0 µM (retest, dose inferred, filed as 5.0)

## O=C1O/C(=C(/Cl)c2c3ccccc3cc3ccccc23)c2ccccc21
[1]
  growth inhibition: -4%
[2]
  growth inhibition: 94% (active)
At 50.0 µM
  growth inhibition: 68.7%

## CCC(C)NC(=S)N/N=C(\C)c1ccccn1 (configuration not stated)
[1]
  growth inhibition: 33%
[2]
  growth inhibition: 100% (active)
At 50.0 µM
  growth inhibition: 90% (active)

## CC[N+](CC)(CC)Cc1ccc(C[N+](CC)(CC)CC)cc1
[1]
  growth inhibition: 4%
[2]
  growth inhibition: 7%
At 50.0 µM
  growth inhibition: 92.4% (active)

## COC(=O)C12OCC34C(CC5C(C)C6=CC(=O)OC6=CC5(C)C3C(O)C1O)OC(=O)C(O)C24 (configuration not stated)
[1]
  growth inhibition: -6%
[2]
  growth inhibition: 96% (active)
At 50.0 µM
  growth inhibition: 88.1% (active)

## Oc1ccc(C2CCCCC2)c(O)c1
[1]
  growth inhibition: 30%
[2]
  growth inhibition: 45%
At 50.0 µM
  growth inhibition: 65.8%

## COc1ccccc1/C=C1\Sc2scc(-c3ccc(O)c(O)c3)[n+]2C1=O
[1]
  growth inhibition: -7%
[2]
  growth inhibition: 99% (active)
At 50.0 µM
  growth inhibition: 97.2% (active)

## O=C(COc1ccc(Br)cc1Br)N1N=C(c2ccc([N+](=O)[O-])o2)CC1(O)c1ccccc1 (configuration not stated)
[1]
  growth inhibition: 0%
[2]
  growth inhibition: 0%
At 50.0 µM
  growth inhibition: 76.2% (active)

## CCOC(=O)C1CN(CCCCCCN2CC(C(=O)OCC)C(=O)C2=O)C(=O)C1=O (configuration not stated)
[1]
  growth inhibition: 4%
[2]
  growth inhibition: 0%
At 50.0 µM
  growth inhibition: 52.9%

## O=c1c(O)c(-c2ccc(Cl)cc2)oc2cc(O)ccc12
[1]
  growth inhibition: -7%
[2]
  growth inhibition: -2%
At 50.0 µM
  growth inhibition: -9.3%

## CC(=O)CC1CCC(=O)/C=C/C(=O)OC(CC(C)=O)CCC(=O)/C=C/C(=O)O1 (configuration not stated)
[1]
  growth inhibition: 5%
[2]
  growth inhibition: 27%
At 50.0 µM
  growth inhibition: 23.1%

## Cc1cccc(NC(=O)C(=O)C(C2OC(=O)c3ccccc32)[N+](=O)[O-])c1C (configuration not stated)
[1]
  growth inhibition: 27%
[2]
  growth inhibition: 79% (active)
At 50.0 µM
  growth inhibition: 90.4% (active)

## O=C1CCS(=O)(=O)c2ccccc21
[1]
  growth inhibition: 3%
[2]
  growth inhibition: 94% (active)
At 50.0 µM
  growth inhibition: 36.9%

## O=NN(CCCl)C(=O)Nc1cc(Cl)ccc1O
[1]
  growth inhibition: -3%
[2]
  growth inhibition: 13%
At 50.0 µM
  growth inhibition: 8.45%

## CSc1nc(SC)c2cn(Cc3ccccc3)nc2n1
[1]
  growth inhibition: -8%
[2]
  growth inhibition: 85% (active)
At 50.0 µM
  growth inhibition: 26.2%

Source: PubChem BioAssay (NCI)
